Reference: the supplement of paper PMC13380429

Experiments:
[1] = tested on: Vero E6 infected with SARS-CoV-2; test: morphology score (similarity to uninfected cells); higher = more like uninfected cells; conditions: 24 h
[2] = tested on: Vero E6 infected with SARS-CoV-2; test: SARS-CoV-2 infection rate relative to infected DMSO; higher = more infection, active = 60 or less; conditions: 24 h

Compound	morphology score [1]	SARS-CoV-2 infection rate [2]
C[C@H]1NCc2cc(-c3ccc4c(=O)c(C(=O)O)cn(C5CC5)c4c3OC(F)F)ccc21 [garenoxacin] (10 µM)	0.0451	102% (inactive)
CC1(C)S[C@@H]2[C@H](NC(=O)[C@H](NC(=O)N3CCNC3=O)c3ccccc3)C(=O)N2[C@H]1C(=O)O [azlocillin] (10 µM)	-0.0252	104% (inactive)
O=C1S/C(=C\c2ccc(OCc3cccc(B(O)O)c3)cc2)C(=O)N1Cc1ccc(F)cc1 (10 µM)	0.0573	104% (inactive)
OC1=c2ccccc2=C(NC2CCCCC2)/C1=C\c1ccccc1 (0.833333 µM)	0.213	85.5% (inactive)
O=C1C[C@@H]2OCC=C3CN4CC[C@]56c7ccccc7N1[C@H]5[C@H]2[C@H]3C[C@H]46 [strychnine] (10 µM)	0.314	90% (inactive)
NCCc1cc[nH]n1 [betazole] (10 µM)	-0.0835	105% (inactive)
Cc1cc(NC(=O)Nc2ccc(N(C)C)cc2)c2cc(F)cc(F)c2n1 (10 µM)	0.204	99% (inactive)
Nc1cc(C(Cl)=C(Cl)Cl)c(S(N)(=O)=O)cc1S(N)(=O)=O [clorsulon] (10 µM)	0.206	98% (inactive)
Cc1cc(Cn2nnc3c(-c4ccco4)nc(N)nc32)ccc1N [vipadenant] (10 µM)	0.0562	110% (inactive)
Cc1cc(CCC[C@H](CC(=O)NO)C(=O)N[C@H](C(=O)N[C@H](C)c2ccccc2)C(C)(C)C)ccc1-c1ccccc1 (0.833333 µM)	-0.0923	102% (inactive)
O=C(Nc1ccc(-c2ccncc2)cc1)N[C@H](CO)c1ccccc1 (0.833333 µM)	0.489	94% (inactive)
COc1cc(C(=S)N2CCOCC2)cc(OC)c1OC [sulmetozine] (10 µM)	0.0452	106% (inactive)
CC(C)(C)c1ccc(O)cc1 [4-tert-butylphenol] (10 µM)	0.0892	110% (inactive)
C=CCNc1nc(NCC=C)nc(N2CCN(C(c3ccc(F)cc3)c3ccc(F)cc3)CC2)n1 [almitrine] (10 µM)	0.136	101% (inactive)
NC(=O)CC[C@H](N)C(=O)O [L-glutamine] (10 µM)	0.278	94% (inactive)
CNC(=O)[C@@H](Cc1ccccc1)N(C)C(=O)[C@@H](Cc1ccc2ccccc2c1)N(C)C(=O)/C=C/CC(C)(C)N [tabimorelin] (10 µM)	-0.00047	112% (inactive)
O=C1Nc2ccccc2C2(CCN(CCc3ccc(C(F)(F)F)cc3)CC2)O1 (10 µM)	-0.158	106% (inactive)
CC(C)(N)Cc1ccccc1 [phentermine] (10 µM)	-0.154	118% (inactive)
CC(C)Cc1ccc(C(C)C(=O)O)cc1 (stereo not drawn) [ibuprofen] (10 µM)	0.0447	108% (inactive)
CC(C)c1nc(N(C)S(C)(=O)=O)nc(-c2ccc(F)cc2)c1/C=C/[C@@H](O)C[C@@H](O)CC(=O)O [rosuvastatin] (0.833333 µM)	0.322	99% (inactive)
COc1ccc(-c2ccc(=N)n(CCCC(=O)O)n2)cc1 [gabazine] (10 µM)	-0.176	103% (inactive)
CCCOCCn1c(=O)c(N2CCN(CCO)CC2)nc2cnc(-c3ccc(OC)nc3)cc21 (10 µM)	-0.0795	116% (inactive)
CCC[S+]([O-])c1ccc2[nH]c(NC(=O)OC)nc2c1 (stereo not drawn) [albendazole-oxide] (10 µM)	0.034	110% (inactive)
O=C(C[C@H]1CC(c2ccc(F)cc2F)=NO1)N1CCOCC1 (racemic) (10 µM)	0.00815	103% (inactive)
O=C(c1ccc(-c2ccc(Cl)cc2)o1)N(Cc1ccccn1)c1ccc(N2CCNCC2)cc1 (0.833333 µM)	0.128	106% (inactive)
CCCCOC(=O)c1ccc(N)cc1 [butamben] (10 µM)	0.102	108% (inactive)
C[S+](CC[C@H](N)C(=O)O)C[C@H]1O[C@@H](n2cnc3c(N)ncnc32)[C@H](O)[C@@H]1O (stereo partly drawn) [ademetionine] (10 µM)	0.0625	96.5% (inactive)
O=C(O)COCCN1CCN(C(c2ccccc2)c2ccc(Cl)cc2)CC1 (stereo not drawn) [cetirizine] (10 µM)	0.153	98.2% (inactive)
C=C[C@@H]1C[C@]1(NC(=O)[C@@H]1C[C@@H]2CN1C(=O)[C@H](C(C)(C)C)NC(=O)O[C@@H]1C[C@H]1CCCCCc1nc3ccc(OC)cc3nc1O2)C(=O)NS(=O)(=O)C1CC1 [grazoprevir] (10 µM)	0.0897	109% (inactive)
